Laboratory results as given in PubChem BioAssay (NCI).
The panel holds about 83,000 compounds, 20% with a hit somewhere; the sample as a whole holds those more often.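 Compound tested at a single concentration for 48 hours in 96-well plates; a percent growth value below 10 was scored as active.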 A number with no mark means an inactive call. Calls of active or inactive are those of the source.

test system: HL-60(TB) leukemia; test: NCI-60 one-dose screen, 48 h (100 = growth as untreated, 0 = no growth, -100 = all killed); conditions: 10 µM unless noted

Compound | growth
COc1ccc(-c2nc3sccn3c2/C=C/C(=O)c2c[nH]c3ccccc23)cc1 | 117%
O=C1Nc2ccccc2/C1=N/N=C/c1ccc(OC2OC(CO)C(O)C(O)C2O)cc1 (stereo not given) | 101%
COc1cc(C)ccc1C(=O)c1ccc(C)cc1OC | 8.59% (active)
CC/C(=C(/c1ccc(Cl)cc1)c1ccc(OCCN2CCCCC2)cc1)c1ccc(OC)cc1 | 24%
CC(C)c1ccc2occ(C=C3C(=O)NC(=O)NC3=O)c(=O)c2c1 | 74.8%
Oc1ccccc1/C=N/N=C\c1ccccc1Cl | 30.9%
CCOC(=O)C1C(=O)OC2CCCCC21 (stereo not given) | 98.5%
CCOC(=O)c1cnc2c(cnn2CC)c1NN=C(C)C | 74.4%
Cc1ccccc1NC(=O)Cn1cc(CN2CCN(c3ccnc4cc(Cl)ccc34)CC2)nn1 | 22.2%
CNC(=O)Nc1ccc(-c2ccc3ncnc(Nc4cccc(Cl)c4)c3c2)cc1 | 76.2%
O=S(=O)(NCCO)c1ccc(OCCOc2ccc(S(=O)(=O)NCCO)cc2)cc1 | 68.4%
O=C1Nc2ccc(Cl)cc2/C1=N/N=C/c1c[nH]c2ccccc12 | 95.5%
CC/C(=C\c1ccc(OC)cc1)C(=O)c1ccc(OC)cc1 | 131%
CCCCCCC/C(=N\N=C(N)N)c1ccc(O)cc1 | 6.11% (active)
COC1C(O)CC(OC2CC(OC3CC(O[C@@H]4C(=O)c5c(cc6cc(OC7CC(OC8CC(O)C(O)C(C)O8)C(O)C(C)O7)c(C)c(O)c6c5O)CC4[C@H](OC)[C@@H](O)C(C)=O)OC(C)C3O)OC(C)C2O)OC1C (stereo not given in full) | 14.3%
COc1ccc(-c2ccc(-c3ccc(C(=N)N)o3)o2)cc1 | -46.2% (active)
CC(=O)Nc1cccc(-c2ccc3c(c2)NC(=O)/C3=C\c2ccc[nH]2)c1 | 20.2%
COc1ccc(C(=O)Nc2cccc(C3CCc4c(cc(OC)c(OC)c4OC)O3)c2)cc1 (stereo not given) | 10.7%
COC(=O)c1c2c(c(C)[n+]([O-])c1C)C(=O)C=C(NCc1ccc(Br)cc1)C2=O | -19.4% (active)
C[C@@]1(CCC#N)[C@H]2CC[C@@H]3[C@H]4[C@H](C(=O)/C=C/c5cccnc5)CC[C@]4(C#N)CC[C@@]3(C)[C@]2(C)CC[C@H]1C(=O)/C=C/c1cccnc1 | 46%

Compound | growth
O=C(Nc1cccc(C2=NCCN2)c1)c1cccc(C(=O)Nc2cccc(C3=NCCN3)c2)c1 | 98.7%
Nc1c(C(=O)Nc2cccc3ccccc23)sc2nc3c(cc12)CCCC3 | -11.1% (active)
C[C@]12CC[C@@H]3c4ccc(O)c([N+](=O)[O-])c4CC[C@H]3[C@@H]1CC[C@@H]2NS(=O)(=O)c1cccc(Br)c1 | -5.66% (active)
Brc1ccc2[nH]cc(-c3nc(-c4c[nH]c5ncccc45)cs3)c2c1 | 32.7%
Cc1ccc(-c2nc(C#N)c(S(=O)(=O)N(C)C)o2)cc1 | 0.829% (active)
CCCCOc1ccc(/C=C2/SC(N3CCOCC3)=NC2=O)cc1OCC | 101%
COc1ccc(-n2nc(C(=O)NCC(=O)O)nc2-c2ccccc2)cc1 | 96.3%
FC(F)(F)c1ccc(-c2cnc(Cl)nc2N2CCC3(CC2)OCCO3)cc1 | 83.6%
Cc1cc(N2CCCCC2)nc(NC2CCCC(Nc3ccnc4cc(Cl)ccc34)C2)n1 (stereo not given) | -63.6% (active)
CCc1ccc(-c2nnc(COc3ccc(-c4nc5ccccc5[nH]4)cc3OC)o2)cc1 | 78.4%
CN1CCN(Cc2ccc(NC(=O)c3cccc(C#Cc4cnc(N)c5ncccc45)c3F)cc2C(F)(F)F)CC1 | 12%
Cc1ccc(C(CC(=O)O)c2c(C)[nH][nH]c2=O)cc1 (stereo not given) | 98.8%
O=C1c2ccccc2C(=O)c2c(Nc3ccc(CCO)cc3)ccc(O)c21 | 83.9%
CCOC(=O)/C(C)=C\c1ccc(OC)c(OC)c1 | 88.4%
COc1ccc(C(=O)CC(c2ccccc2)C(C#N)c2ccccc2)cc1 (stereo not given) | 87.3%
CCSC(SCC)c1ccc(Cl)cc1 | 116%
O=C(C1=Cc2cc3ccccc3n2Cc2cnnn21)c1ccc(O)cc1 | 41.7%
COc1cc(NN=C(c2ccc(O)cc2)c2ccc(O)cc2)c([N+](=O)[O-])cc1[N+](=O)[O-] | 133%
CCCCCCn1c(-c2ccc(C(=O)O/N=C(\N)c3ccc4ccccc4c3)cc2)nc(-c2ccccc2)c1-c1ccccc1 | 2.97% (active)
COc1ccc(/C=N/C2=NNC(C)(c3ccccc3O)N2C(Cc2c[nH]c3ccccc23)C(=O)O)cc1 (stereo not given) | -21.9% (active)
